ELG1 genotoxic: inducers of genotoxicity in HEK293T ELG1-luciferase cells; HEK293T ELG1-luciferase reporter, luminescence, 16 h; Potency, µM (series often up to 46 µM), hits mostly activators; 330,000 compounds, 1.3% hits; AID 504466; also: nearly all actives have a fitted effect of over 60% in size
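ELG1-luciferase HEK293T cells, 2,000/well; compound pinned in; 16 hr, 37 °C, 5% CO2; ONE-Glo, 30 min RT; luminescence on CCD imager.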
Luc counter: blocks Kinase-Glo luciferase, a counter-screen artifact. Kinase-Glo luciferase, ATP luminescence, 8 min. Potency, µM (top dose mostly 38.3 µM), actives largely listed as inhibitors. 200,000 compounds, 0.28% hits. AID 1379; also: nearly all actives have a fitted effect of over 60% in size
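Light output from Kinase-Glo luciferase with luciferin and 10 uM ATP in 50 mM imidazole pH 7.2, KCl, MgCl2, Tween 20, BSA; compound pin-delivered, 8-min ambient incubation, then luminescence read.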
Rab9 promoter act: activators of Rab9 promoter; Huh7 Rab9 promoter-luciferase reporter, luminescence, 24 h; Potency, µM (doses to about 9.22 µM), actives largely listed as activators; 320,000 compounds, 2.8% hits; AID 485297; also: nearly all actives have a fitted effect of over 60% in size
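Huh7 cells stably carrying Rab9 promoter–luciferase reporter, plated 1500 cells/well, compound added after 2 h and incubated 24 h at 37 °C; luciferase luminescence then read after 10 min with detection reagent.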
SMN2 splice enh: increases expression of the SMN2 splice variant. AID 1458. HEK293 SMN2-luciferase splicing reporter, luminescence, 30-36 h. 210,000 compounds, 2.8% hits. Potency, µM (highest dose often 46.1 µM), most hits filed as activators; also: nearly all actives have a fitted effect of over 55% in size
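HEK293 cells carry an SMN2 […]–luciferase reporter in which exon 7 inclusion puts luciferase in frame. Cells were plated 10-12 h before compound addition, then incubated 30-36 h at 37C. ONE-Glo luminescence was read; sodium butyrate at 4.5 mM final served as control.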
FLuc modulator: inhibits or activates purified firefly luciferase, miR-21 counter-screen; P08659; purified FLuc, Km substrates, luminescence inhibition; Potency, µM (top dose mostly 57.5 µM), usual class: inhibitors; 360,000 compounds, 6.9% hits; also: nearly all actives have a fitted effect of over 55% in size
Target sequence (P08659 whole entry, looked up): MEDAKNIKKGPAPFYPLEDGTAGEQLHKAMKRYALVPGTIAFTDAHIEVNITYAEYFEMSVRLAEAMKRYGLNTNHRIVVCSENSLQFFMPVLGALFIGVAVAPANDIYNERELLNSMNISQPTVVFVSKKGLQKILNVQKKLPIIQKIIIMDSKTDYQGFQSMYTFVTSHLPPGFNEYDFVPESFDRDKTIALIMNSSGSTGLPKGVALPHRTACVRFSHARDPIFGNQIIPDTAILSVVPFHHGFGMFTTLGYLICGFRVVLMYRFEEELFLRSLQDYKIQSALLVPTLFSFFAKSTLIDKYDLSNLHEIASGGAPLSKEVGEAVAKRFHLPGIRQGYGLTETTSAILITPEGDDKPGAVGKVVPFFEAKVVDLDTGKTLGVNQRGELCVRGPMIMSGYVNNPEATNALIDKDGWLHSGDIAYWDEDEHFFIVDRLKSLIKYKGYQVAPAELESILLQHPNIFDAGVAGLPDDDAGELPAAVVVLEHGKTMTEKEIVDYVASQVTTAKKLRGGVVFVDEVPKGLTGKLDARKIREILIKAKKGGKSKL
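Purified P. pyralis luciferase (10nM final) with 10uM D-luciferin and 10uM ATP (Km levels) in 50mM Tris acetate pH 7.5, 10mM Mg acetate, 0.01% Tween-20, 0.05% BSA; qHTS 6-point titration, ~60 µM downward; luminescence read.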
NPC1 promoter act: activators of NPC1 promoter. Huh7 NPC1 promoter luciferase reporter, 24 h. AID 485313. Potency, µM (titrated, usually from 9.22 µM), hits mostly activators. 320,000 compounds, 2.4% hits; also: nearly all actives have a fitted effect of over 60% in size
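Luminescence read-out of NPC1 promoter-driven luciferase in stably transfected Huh7 cells; compounds delivered in DMSO and left 24 h at 37C, 5% CO2, qHTS titration format.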
Each line names hits and unclear results; the compound was inactive in the other large screens. In the library only some 7.3% were active in any assay of this set; here they are far more common. Calls follow the shape of the dose curve; as a rule, active = well fitted curve in the direction sought with a large enough effect; inconclusive = small, poorly fitted or top-dose-only effect, or another doubt; inactive = no such curve, though single readings can be large; an effect the other way counts as inactive or inconclusive.

COc1ccc(-c2nnc(-c3cccs3)o2)cc1OC	ELG1 genotoxic 14µM, Rab9 promoter act 3.2µM, FLuc modulator 8.5µM, NPC1 promoter act 2.8µM
Cc1ccc(/C(N)=N/OC(=O)c2cccc(Cn3cc(C(F)(F)F)ccc3=O)c2)cc1	FLuc modulator 21.3µM, NPC1 promoter act inconclusive (no result: Luc counter, SMN2 splice enh)
CC1CCCCN1CCNC(=O)c1ccc(Cn2c(SCc3ccccc3)nc3cccnc32)cc1 (stereo unspecified)	FLuc modulator 13.5µM (no result: ELG1 genotoxic, Luc counter, Rab9 promoter act, NPC1 promoter act)
CC(C)(Oc1ccc(Cl)cc1)C(=O)Nc1ccc2oc(=O)ccc2c1	none (no result: Luc counter, SMN2 splice enh)
CCN(CC)CCNC(=O)CS(=O)Cc1nc(-c2ccc(Cl)cc2)oc1C (stereo unspecified)	none
O=C(NCc1ccccn1)c1cc(-c2ccc(Br)cc2)nc2ccccc12	FLuc modulator inconclusive
O=C(Cn1cc(SCc2ccc(Cl)cc2)c2ccccc21)N1CCOCC1	SMN2 splice enh inconclusive, FLuc modulator 24µM
O=C(O)c1ccc(N/N=C/c2cn(Cc3ccccc3F)c3ccccc23)cc1	ELG1 genotoxic inconclusive, Rab9 promoter act inconclusive, FLuc modulator 21.3µM (no result: Luc counter, SMN2 splice enh)
CCS(=O)(=O)c1nc(S(=O)(=O)c2ccc(C)cc2)c(NCC(C)C)s1	none (no result: ELG1 genotoxic, Luc counter, Rab9 promoter act, NPC1 promoter act)
COc1ccc(C2NC(=O)NC(c3ccccc3)=C2c2nc3ccccc3s2)cc1 (stereo unspecified)	none
Cn1c(C(=O)NCc2ccc3c(c2)OCO3)cc2sccc21	none
Cc1csc(NC(=O)CSc2nnnn2C)n1	ELG1 genotoxic inconclusive, Rab9 promoter act inconclusive, SMN2 splice enh 14µM, FLuc modulator inconclusive
Cc1cc(C)nc(S/C=C/C(=O)c2ccc(F)cc2)n1	FLuc modulator 1.9µM (no result: Luc counter, SMN2 splice enh)
NC1=NC(=Nc2cccc(S(N)(=O)=O)c2)c2ccccc21	none (no result: Luc counter, SMN2 splice enh)
Cc1cc(Nc2ccc(N(C)C)cc2)n2ncnc2n1	FLuc modulator 16.9µM (no result: Luc counter, SMN2 splice enh)
O=C(NC1CCCCCCC1)c1ccccc1O	Rab9 promoter act 3.55µM, FLuc modulator 15.1µM, NPC1 promoter act 3.98µM
COc1ccc(Cl)cc1NC(=O)CSc1nnc(-c2ccncc2)n1CC1CCCO1 (stereo unspecified)	none
Cc1cccc(NC(=O)c2cc(-c3cc(Cl)ccc3O)n[nH]2)c1	Rab9 promoter act inconclusive, FLuc modulator inconclusive, NPC1 promoter act 2.24µM (no result: Luc counter, SMN2 splice enh)
CCN(CC)CCCCn1c(-c2ccccc2)nc2c(Nc3ccccc3)nc(C)nc21	none (no result: ELG1 genotoxic, Rab9 promoter act, FLuc modulator, NPC1 promoter act)
CCc1nc2oc3cc(OC)ccc3c(=O)c2c(=O)n1-c1ccccc1	ELG1 genotoxic inconclusive, Rab9 promoter act inconclusive, SMN2 splice enh 25.1µM, NPC1 promoter act inconclusive
Nc1ccc(-c2ncc(-c3ccccc3)o2)cc1	ELG1 genotoxic inconclusive, FLuc modulator 1.5µM (no result: Luc counter, SMN2 splice enh)
Cc1ccn2c(NC3CCCC3)c(-c3ccsc3)nc2c1	FLuc modulator 24µM
CCCC(=O)Nc1nc(C(=O)OCC)cs1	none
CCCNC(=O)/C=C/c1ccc(C(C)C)cc1	ELG1 genotoxic inconclusive, SMN2 splice enh inconclusive, FLuc modulator 17µM
O=C(C1CC1)N1CCc2cc(Br)cc(S(=O)(=O)N3CCN(c4cccc(Cl)c4)CC3)c21	none (no result: ELG1 genotoxic, Luc counter, Rab9 promoter act, NPC1 promoter act)
O=C(c1cc(-c2ccc(Cl)c(Cl)c2)on1)N1CCCCC1	ELG1 genotoxic inconclusive, Rab9 promoter act 1µM, SMN2 splice enh 22µM, FLuc modulator 4.3µM, NPC1 promoter act 2.8µM
Cc1ccc(NC(=O)c2cc(-c3cc(Cl)ccc3O)n[nH]2)cc1C	none (no result: Luc counter, SMN2 splice enh)
Cc1ccc(-n2nnnc2SCn2nnc3ccccc3c2=O)cc1	ELG1 genotoxic 16.4µM, Rab9 promoter act 3.55µM, FLuc modulator 13.5µM, NPC1 promoter act inconclusive
C/C(=N\Nc1nnc2c3ccccc3n(C)c2n1)c1ccc(C)o1	FLuc modulator 16.9µM
CCOc1ccccc1OCC(=O)Nc1c(C)n(C)n(-c2ccccc2)c1=O	none (no result: Luc counter, SMN2 splice enh)
O=C(Nc1ccc(OC(F)(F)F)cc1)c1n[nH]c(Cn2cncn2)n1	FLuc modulator 12µM
CCOc1ccc(CCNC(=O)c2ccc3[nH]c(C)c(C)c3c2)cc1	none (no result: ELG1 genotoxic, Luc counter, Rab9 promoter act, SMN2 splice enh, NPC1 promoter act)
COCc1cc(C)nc2sc(C(=O)Nc3ccc(OC)cc3)c(N)c12	ELG1 genotoxic inconclusive, Rab9 promoter act inconclusive, FLuc modulator inconclusive (no result: Luc counter, SMN2 splice enh)

Bioassay records (PubChem BioAssay)
